Source: PubChem (several laboratories)
An excerpt weighted towards active compounds, which were near 6.7% of everything screened.
Mtb FBA inh – inhibits M. tuberculosis FBA enzyme | inhibition, % at 1 µM | actives 2.3% (n = 360,000) | purified M. tuberculosis FBA, fluorescence read-out; in the data active means inhibition above about 27%;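 further: 0% = vehicle and 100% = reference inhibitor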
BoNT A protease – blocks Botulinum neurotoxin A light chain protease | inhibition, % at 10 µM | multiplex microsphere protease substrate cleavage, flow cytometry | actives 0.17% (n = 360,000) | AID 588499; further: plate controls were buffer without enzyme for full effect and enzyme alone for no effect
GDH-TPI inh – inhibits GDH-TPI coupling enzymes, artifact for Mtb FBA screen | GDH-TPI coupled enzyme counterscreen, NADH absorbance | inhibition, % at 4.8 µM | actives 1.2% (n = 360,000) | AID 588335; in the data active means inhibition above about 30%;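 further: 0% = DMSO wells and 100% = wells lacking the enzyme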
BoNT-F LC inh – inhibitors of Botulinum neurotoxin F light chain protease | inhibition, % at 10 µM | AID 588497 | actives 0.22% (n = 360,000) | Multiplex microsphere protease cleavage assay, flow cytometry; in the data active means inhibition above about 35%, passing the limit was not always enough; inconclusive means no clear call, values can overlap the other calls; further: plate controls were buffer without enzyme for full effect and enzyme alone for no effect
Anthrax LF prot – inhibitors of Bacillus anthracis lethal factor protease. multiplex microsphere protease cleavage assay, LF. P15917. actives 0.12% (n = 360,000). inhibition, % at 10 µM; further: plate controls were buffer without enzyme for full effect and enzyme alone for no effect
Bead autofluor – counter-screen for toxin protease inhibitors: compound fluorescence; compound autofluorescence counterscreen, microsphere flow cytometry; active compounds read high; fluorescence intensity (no concentration beside the values); actives 3.1% (n = 360,000); in the data active means fluorescence intensity above about 16000; inconclusive means no clear call, values can overlap the other calls
* = called active by the depositor; ? = inconclusive; . = no result given; + = active, no number. Unless noted, no stated cut-off is given here; in the data, active means inhibition above about 30%; inconclusive means no clear call, values can overlap the other calls; inactive means below that.

SMILES	Mtb FBA inh	BoNT A protease	GDH-TPI inh	BoNT-F LC inh	Anthrax LF prot	Bead autofluor
COCc1nnc(NC(=O)c2ccc(NC(=O)C(C)C)cc2)s1	-1	-2	-2	-3	-2	23228*
CCN(CC)c1ccc(/C=C/[N+](=O)[O-])cc1	-14	66*	3	17	35*	12328
CCN(CC)S(=O)(=O)c1cccc(C(=O)Nc2cccnc2)c1	-3	?	3	3	-8	22467*
CCCCCCOc1cccc(N)c1	1	2	4	1	-4	22320*
CN(C)c1ccc(N/C=C/C(=O)c2ccc(F)cc2)cc1	-5	?	2	7	-2	20250*
Cc1ccc(C)n1-c1nccc(-c2ccco2)n1	158*	0	6	1	-4	4413
CSc1nsc(SCC(=O)Nc2ccc(O)c(C(=O)O)c2)n1	19	-4	-5	-1	-7	3989
CCOCCCn1c(=N)c(C(=O)NCc2ccc3c(c2)OCO3)cc2c(=O)n3cccc(C)c3nc21	6	4	10	4	6	9696
Cc1onc(-c2ccccc2Cl)c1C(=O)Nc1nnc(-c2cccc([N+](=O)[O-])c2)s1	3	0	35*	-2	3	4697
CCn1c2ccccc2c2cc(NC(=O)CSc3nnc(-c4ccc(OC)cc4)n3N)ccc21	2	-2	13	-2	-2	24502*
O=C(COc1ccccc1Cl)N1CCN(c2ncccn2)CC1	1	-2	-1	-3	1	22968*
COc1ccc(C(=O)COC(=O)CCC(=O)Nc2ccc(C(C)=O)cc2)cc1	+	1	7	-7	-1	5542
CCOC(=O)N1CCN(c2ccc(C(C)=O)cc2F)CC1C (stereo not drawn)	-1	0	12	2	-1	2237
N/C(=N\OC(=O)c1ccc(Cl)c([N+](=O)[O-])c1)c1ccccn1	0	0	14	0	-6	3119
Cc1ccc(C(=O)O)cc1NC(=O)C1=CSCCO1	4	1	0	-2	-1	5301
CC1(c2ccccc2Cl)NC(=O)N(CC(=O)Nc2cccnc2Cl)C1=O (stereo not drawn)	5	0	-8	-2	2	?
COc1ccc(OC)c(S(=O)(=O)Nc2ccccc2C)c1	-1	1	6	5	3	11397
Cc1ccc(/C=C(\C#N)c2nc3ccccc3[nH]2)s1	1	2	37*	10	0	8985
CCCCNS(=O)(=O)c1ccc(NC(=O)c2c(-c3ccccc3Cl)noc2C)cc1	1	2	-9	0	4	19198*
Cc1ccc(NC(=O)CSc2nc(-c3ccco3)cc(C(F)(F)F)n2)cc1C	1	-4	27	-10	0	17763*
O=C(O)C1C2C=CC(C2)C1C(=O)Nc1cccc(F)c1 (stereo not drawn)	0	-1	12	-4	-1	22384*
Cn1ccnc1SCC(=O)Nc1cccc2ccccc12	-1	0	-13	3	-4	19695*
COc1ccc(OCc2nnc(SCC(=O)N3CCCc4ccccc43)n2-c2ccc(C)cc2)cc1	0	0	-2	5	-6	4344
CCN1CCN(c2nc3ccccc3n3cnnc23)CC1	-2	0	32*	-1	-1	3949
COc1ccc(Cl)cc1Cn1c(C)c(C(=O)NCc2ccc(C#N)cc2)sc1=O	0	-1	8	-1	1	5930
N#Cc1c2n(c3c(=O)n(Cc4ccc(Cl)cc4)cnc13)CCCCC2	-3	1	13	-4	0	3595
C=CCn1c(SCC(=O)c2cc(C)n(CC3CCCO3)c2C)nnc1-c1ccccc1 (stereo not drawn)	2	-1	16	9	-5	3910
Cn1c(=O)c(NCCc2ccccc2)c2c3c(cccc31)C(=O)c1ccccc1-2	-7	47*	11	41*	47*	9014
O=S1c2ccccc2-c2ccccc21	1	0	-1	-4	3	3816
Cc1c(Cc2ccccc2)c(=O)oc2cc(OC(=O)c3ccccc3)ccc12	5	0	6	-32	-2	2422
